Sampled rows, rich in hits. Any-hit rate of the full collection: about 10%.
KB-V1 cytotox: KB-V1 MDR subline cytotoxicity; KB-V1 MDR cells viability, CellTiter-Glo, 72 h; Potency, µM (top dose mostly 46.1 µM), actives largely listed as cytotoxic; 3.4% of 400,000 active; AID 1347076; note: nearly all actives have a fitted effect of over 60% in size
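In this primary screen, KB-V1 cells overexpressing P-gp are incubated with library compounds (lowest to highest concentration) for 72 h at 37 degrees C before a luminescent ATP viability read.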
RORg inh: inhibitors of mouse ROR gamma transcriptional activity. Potency, µM (series often up to 53.6 µM), usual class: inhibitors. P51450. Drosophila S2 Gal4-RORgamma UAS-luciferase reporter, 20 h. 5.4% of 310,000 active; note: nearly all actives have a fitted effect of over 60% in size
Target sequence (P51450 whole entry, looked up, the tested form may be a part): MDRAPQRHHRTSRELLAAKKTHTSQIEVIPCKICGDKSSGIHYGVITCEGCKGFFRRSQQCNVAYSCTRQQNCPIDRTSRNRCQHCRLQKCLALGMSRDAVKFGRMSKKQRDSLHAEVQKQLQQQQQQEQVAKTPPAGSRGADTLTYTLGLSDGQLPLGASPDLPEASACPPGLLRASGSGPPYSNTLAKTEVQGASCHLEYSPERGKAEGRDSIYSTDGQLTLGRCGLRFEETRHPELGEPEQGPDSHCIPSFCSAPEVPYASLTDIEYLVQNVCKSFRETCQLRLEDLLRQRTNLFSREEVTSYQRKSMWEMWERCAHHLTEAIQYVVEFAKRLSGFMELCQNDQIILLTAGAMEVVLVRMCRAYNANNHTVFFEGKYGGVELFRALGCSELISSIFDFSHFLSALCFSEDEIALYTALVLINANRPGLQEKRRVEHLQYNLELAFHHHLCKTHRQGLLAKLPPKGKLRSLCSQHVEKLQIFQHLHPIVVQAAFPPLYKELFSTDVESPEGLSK
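ROR gamma transcriptional activity was tracked as Gal4-UAS luciferase output in stably transfected Drosophila Schneider cells, with compound added 1 hr before 700 uM copper sulfate induction and a 20 hr ambient-temperature incubation.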
MCF10A rereplic: induces DNA re-replication in MCF 10a normal breast cells | 2.9% of 350,000 active | Potency, µM (doses to about 46.1 µM), most hits filed as activators | AID 624296 | MCF 10A DNA re-replication, Hoechst nuclear intensity, 48 h; note: nearly all actives have a fitted effect of over 50% in size
KB-3-1 tox: kills parental KB-3-1 adenocarcinoma cells | 1.4% of 400,000 active | KB-3-1 viability, CellTiter-Glo ATP luminescence, 72 h | Potency, µM (top dose mostly 46.1 µM), most hits filed as cytotoxic | AID 1347075; note: nearly all actives have a fitted effect of over 60% in size
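Parental KB-3-1 adenocarcinoma cells in phenol-red-free DMEM with 10% FBS were pin-treated with compounds at several concentrations, incubated 72 h at 37 °C, and viability read by CellTiter-Glo luminescence; concentration-effect curves were fitted after normalization.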
SW480 rereplic: inducers of DNA re-replication in SW480 colon cancer cells; 1.8% of 340,000 active; SW480 DNA re-replication, Hoechst DNA content imaging, 48 h; Potency, µM (top dose mostly 46.1 µM), hits mostly activators; note: nearly all actives have a fitted effect of over 55% in size
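Hoechst fluorescence of nuclei (405 nm excitation, 500-530 nm emission) measured by plate-scanning imager after 48 hr compound exposure at 37 C; re-replication scored as increased number of nuclei with elevated intensity.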
VP16 counter: Gal4-VP16 reporter inhibition counter-screen; Drosophila S2 Gal4-VP16 UAS-luciferase, luminescence, 20 h; Potency, µM (series often up to 53.6 µM), most hits filed as inhibitors; 3.5% of 310,000 active; AID 2546;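 note: Gal4-VP16 expression switched on by copper sulfate through the metallothionein promoter; nearly all actives have a fitted effect of over 50% in size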
Each line names hits and unclear results; the compound was inactive in the other large screens. Calls come from the whole dose curve; as a rule, active = well fitted curve in the direction sought with a large enough effect; inconclusive = small, poorly fitted or top-dose-only effect, or another doubt; inactive = no such curve, though single readings can be large; an effect the other way counts as inactive or inconclusive.

O=C(Nc1ccc(-n2nncc2-c2ccco2)cc1)c1cccc(F)c1	KB-V1 cytotox 16.4µM, RORg inh inconclusive, MCF10A rereplic inconclusive
COc1ccc([C@@H]2C[C@H]3[C@@H](CN2S(=O)(=O)c2ccccc2)C(=O)C[C@@H](c2ccc(C)cc2)N3S(=O)(=O)c2ccc(C)cc2)cc1	none (no result: RORg inh, MCF10A rereplic, SW480 rereplic, VP16 counter)
CCC(C)(C)n1nnnc1C(c1cc2ccc(C)cc2[nH]c1=O)N(Cc1cccnc1)Cc1ccco1 (centres undefined)	KB-V1 cytotox 21µM, MCF10A rereplic inconclusive, SW480 rereplic inconclusive
Fc1ccc(Br)cc1C1C=C(c2ccc(Br)cc2)Nc2nnnn21 (centres undefined)	none (no result: RORg inh, MCF10A rereplic, SW480 rereplic, VP16 counter)
Cn1c(CCNC(=O)c2ccco2)nc2cc(NC(=O)c3ccco3)ccc21	none
COc1ccc(/C=N/NC(=O)c2cnccn2)c(OC)c1OC	none
Cc1cc(N/N=C/c2ccccc2F)nc(NCc2ccccc2)n1	none
CN(NC(=O)c1ccc(Cl)cc1)c1ncc(C(F)(F)F)cc1Cl	none
COc1ccc(C(=O)NCC(c2cccnc2)N2CCN(c3ccccc3)CC2)cc1OC (centres undefined)	KB-3-1 tox 5.2µM
Cc1ccc(-c2nc3ccccc3n2C)o1	RORg inh 11µM, KB-3-1 tox inconclusive, SW480 rereplic inconclusive, VP16 counter inconclusive
COc1cc([N+](=O)[O-])cc(/C=N/NC(=O)CC#N)c1O	none (no result: KB-V1 cytotox, MCF10A rereplic, KB-3-1 tox, SW480 rereplic)
COc1ccc(-c2sc3ccccc3c2-c2ccc(OC)cc2F)cc1	none (no result: RORg inh, MCF10A rereplic, SW480 rereplic, VP16 counter)
Cc1ccc(OCCn2c(NC(=O)c3ccco3)nc3ccccc32)cc1	KB-V1 cytotox inconclusive, RORg inh 1.58µM, MCF10A rereplic inconclusive, KB-3-1 tox inconclusive, VP16 counter 2µM
COCCN(CCOc1cc(C)cc(C)c1)Cc1ccc(Cl)cc1	KB-V1 cytotox inconclusive, MCF10A rereplic 18µM, SW480 rereplic inconclusive
Cc1[nH]c2ccccc2c1CCN(Cc1cccs1)C(=S)Nc1ccccc1	KB-V1 cytotox inconclusive, RORg inh 5.6µM
Clc1ccccc1CN1CCC(Cc2ccccc2)CC1	MCF10A rereplic inconclusive, VP16 counter inconclusive
Cc1cc(C)cc(NC(=O)[C@H](Cc2c[nH]c3ccccc23)NC(=O)[C@@H]2Cc3ccccc3CN2)c1	KB-V1 cytotox inconclusive, MCF10A rereplic 21µM, SW480 rereplic 18µM, VP16 counter inconclusive
COc1cc(C(=O)N2CCN(c3cccc(C)c3C)CC2)cc(OC)c1OC	KB-V1 cytotox 2.6µM, RORg inh inconclusive, MCF10A rereplic 10µM, KB-3-1 tox 0.82µM, SW480 rereplic 0.73µM
O=C(Nc1ccc2nc3n(c(=O)c2c1)CCCCC3)c1cc([N+](=O)[O-])ccc1F	MCF10A rereplic 15µM, KB-3-1 tox inconclusive, SW480 rereplic 16µM
COC(=O)c1cc2oc3ccccc3c2n1Cc1nc(-c2ccc(Cl)cc2)oc1C	none (no result: RORg inh, MCF10A rereplic, SW480 rereplic, VP16 counter)
CCc1ccc2c(c1)c1nc(C)sc1n2CC	RORg inh 10µM, VP16 counter 11µM
Cc1n[nH]c(C)c1S(=O)(=O)N1CCCC(C(=O)N2CCN(c3ccc(Cl)cc3)CC2)C1 (centres undefined)	KB-V1 cytotox inconclusive, SW480 rereplic inconclusive
Cc1ccc(/C=C2\Sc3ccccc3C2=O)s1	RORg inh 11.2µM, MCF10A rereplic 23.1µM, VP16 counter inconclusive
COc1ccc(CNC(=O)CS(=O)Cc2nc(-c3ccc(OC)c(OC)c3)oc2C)cc1 (centres undefined)	none
CCC(=O)OCC(=O)C1(OC(=O)CC)C(C)CC2C3C(Cl)CC4=CC(=O)C=C[C@@]4(C)C3C(O)C[C@@]21C (some centres undefined)	RORg inh 13µM (no result: KB-V1 cytotox, MCF10A rereplic, KB-3-1 tox, SW480 rereplic)
N#Cc1ccc(CN2CCN(C(=O)c3ccccc3)CC2)c(Cl)c1	KB-V1 cytotox 21µM
Brc1ccc(N=Nc2ccc3ccccc3n2)cc1	KB-V1 cytotox inconclusive, RORg inh 0.112µM, VP16 counter 0.447µM
c1ccc(-c2cc(-c3nnc4n3N=C(c3ccc5ccccc5c3)CS4)[nH]n2)cc1	KB-V1 cytotox 7.3µM, RORg inh inconclusive, MCF10A rereplic 4.1µM, SW480 rereplic inconclusive
O=C(NCCN1CCOCC1)C1CCC(CNS(=O)(=O)c2ccc(Cl)cc2)CC1 (centres undefined)	MCF10A rereplic 16µM
C(=C\c1ccccc1)/CSc1nnc(-c2ccccn2)n1Cc1ccco1	KB-V1 cytotox inconclusive, MCF10A rereplic 7.9µM, KB-3-1 tox 5.8µM, SW480 rereplic 21µM (no result: VP16 counter)
S=C1SCN(Cc2ccccc2)CN1Cc1ccccc1	RORg inh inconclusive, MCF10A rereplic 33µM, SW480 rereplic inconclusive, VP16 counter inconclusive
Cc1ccc(NC(=O)CN(C)C(=O)C(C)N2CCN(Cc3ccccc3C)CC2)cc1 (centres undefined)	KB-V1 cytotox 9.2µM (no result: RORg inh, VP16 counter)
CCn1nnc(NC(=S)NC(=O)c2ccc(-c3cccc(Cl)c3)o2)n1	RORg inh 0.28µM, SW480 rereplic inconclusive, VP16 counter 2.8µM
CCOc1ccc(NS(=O)(=O)c2ccc3[nH]c4c(c3c2)CCCCC4)cc1	KB-3-1 tox inconclusive (no result: RORg inh, MCF10A rereplic, SW480 rereplic, VP16 counter)
CCOc1ccccc1-c1noc(CCCC(=O)Nc2cccc(C(F)(F)F)c2)n1	none (no result: RORg inh, MCF10A rereplic, SW480 rereplic, VP16 counter)
CCOc1ccc(N(CC)C(=O)CCNC(=O)Cn2ccc3ccccc3c2=O)cc1	KB-V1 cytotox 23.1µM

Screening data (PubChem)
